Measurements taken from PubChem BioAssay AID1209 (Sanford-Burnham Center for Chemical Genomics, 2008).
Screen size: about 190,000 compounds; about 810 (0.43%) were called active. For the sample, actives were picked, then their nearest neighbours and some compounds at random. A number with no mark means an inactive call. No stated cut-off is given here; in the data, active means inhibition above about 50%; inactive means the rest.

target: Mannose-6-phosphate isomerase (Homo sapiens) (UniProt P34949); assay: inhibitors of human PMI, primary screen, biochemical, fluorescence intensity, coupled assay (AID 1209); conditions: purified PMI enzyme, at 20 µM, stronger effect = higher value;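 further: plate controls were DMSO vehicle for no effect and wells lacking substrate for full effect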
Sequence (P34949 whole entry, looked up): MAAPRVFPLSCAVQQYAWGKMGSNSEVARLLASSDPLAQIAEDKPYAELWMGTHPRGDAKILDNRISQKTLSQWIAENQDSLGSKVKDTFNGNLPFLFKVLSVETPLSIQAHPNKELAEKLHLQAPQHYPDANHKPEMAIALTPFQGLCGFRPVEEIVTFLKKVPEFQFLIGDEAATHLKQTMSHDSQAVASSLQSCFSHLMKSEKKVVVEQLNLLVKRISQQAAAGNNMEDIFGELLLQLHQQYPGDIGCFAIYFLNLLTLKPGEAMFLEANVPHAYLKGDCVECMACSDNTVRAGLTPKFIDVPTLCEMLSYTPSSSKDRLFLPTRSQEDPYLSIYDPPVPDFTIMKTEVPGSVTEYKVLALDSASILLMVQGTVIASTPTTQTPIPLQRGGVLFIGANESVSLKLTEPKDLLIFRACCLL

| SMILES | inhibition |
| --- | --- |
| CCOc1cc(CNc2ccc3[nH]c(=O)[nH]c3c2)ccc1OCC(=O)NC(C)(C)C | 75% (active) |
| O=C(Nc1ccccc1Cl)N1CCN(C/C=C/c2ccccc2)CC1 | -2% |
| O=C(NCC1CCCO1)c1ccccc1 (stereo not given) | 11.6% |
| CCOc1ccc(S(=O)(=O)NCc2ccccc2)cc1C(N)=O | 8.4% |
| COc1ccc(C[C@H]2CN3C(=NC[C@@H]3C(C)C)N2CCNC(=O)CCC2CCCCC2)cc1 | 7.4% |
| O=C(Cc1ccc(Cl)cc1Cl)Nc1cccc(S(=O)(=O)Nc2ccccc2F)c1 | 59% (active) |
| O=C(O)C1Sc2[nH]c(=O)sc2C2c3ccc(O)cc3OC(=O)C12 (stereo not given) | 24.3% |
| CCc1c(C)nc2ncnn2c1NC1CCCc2ccccc21 (stereo not given) | 15% |
| O=C(NC(=S)Nc1cc(S(=O)(=O)N2CCOCC2)ccc1N1CCOCC1)c1ccco1 | 3.9% |
| COCC(C)NC(=O)/C=C/c1ccc(OC)cc1 (stereo not given) | 9.4% |
| CCOc1cc(CNc2ccc(S(N)(=O)=O)cc2)cc(Cl)c1OC | 3% |
| Oc1c(Br)cc(C2N=C(c3ccccc3Cl)NO2)cc1Br (stereo not given) | 0.3% |
| O=[N+]([O-])c1ccc2c(c1)ncn2-c1ccccc1 | -3.3% |
| CCc1cc(C(=O)Cc2cnn(-c3ccccc3)c2)c(O)cc1O | 11.4% |
| Cc1ccccc1OCC(=O)N(Cc1ccc(N(C)C)cc1)C1CCS(=O)(=O)C1 (stereo not given) | 3.1% |
| O=c1[nH]c2ccccc2n2c(-c3ccccc3)nnc12 | 84.7% (active) |
| Nc1nc2c(s1)CCc1c-2cnn1-c1ccccc1 | 86.9% (active) |
| CCN=c1scc(-c2cccs2)n1/N=C/c1cc(OC)ccc1O | -5% |
| Cc1ccc(S(=O)(=O)N2CCC(C(=O)N[C@H](C(=O)NCc3ccco3)C(C)C)CC2)cc1 | -3.1% |
| S=C(Nc1ccc(Cl)cc1)Nc1ccc2cn[nH]c2c1 | 23.6% |
| CN(C)C=Nc1nonc1N | -5.6% |
| COc1ccc(S(=O)(=O)NC(CC(=O)NCCc2ccc(OC)c(OC)c2)C(C)C)cc1 (stereo not given) | -5% |

| SMILES | inhibition |
| --- | --- |
| Cc1ccc(C(=O)NCc2ccccc2)c(F)c1F | 5.5% |
| O=C(Cc1ccc(Cl)cc1Cl)NCC1(N2CCOCC2)CCCCC1 | 14.5% |
| N#Cc1cnn2ccc(-c3ccc4c(c3)CCC4)nc12 | 0.4% |
| O=C(COC(=O)c1ccc(Br)cc1)NCc1ccc(F)cc1 | -1.2% |
| S=C(c1ccc(-c2ccccc2Cl)o1)N1CCOCC1 | 70.8% (active) |
| COc1ccc(C)cc1NC(=O)CSc1nnc(-c2ccco2)n1N | 10.6% |
| O=S1(=O)N=C(Nc2nncs2)c2ccccc21 | 23.3% |
| CCOC(=O)Nc1ccc(OCc2nnc3c4ccccc4c(C)nn23)cc1 | 3.7% |
| CCOC(=O)c1c(C)oc2c1c(C=NC1CCS(=O)(=O)C1)c(O)c1ccccc12 (stereo not given) | 76.1% (active) |
| COc1ccc(-c2cc(=O)c3c(O)c(OC)c(O)cc3o2)cc1 | 0.6% |
| O=c1c2c([N+](=O)[O-])cc([N+](=O)[O-])cc2sn1-c1ccc(Br)cc1 | 109% (active) |
| CCC[n+]1c(C)sc2c(OC)ccc(OC)c21 | 3.5% |
| CCOC(=O)c1c(-c2ccc(C)cc2)cn2ccccc12 | -10.2% |
| O=C(CN1CCN(Cc2ccccc2)CC1)c1ccccc1 | 2% |
| O=C(Cn1cnc2ccccc2c1=O)NCCC(=O)Nc1ccc2c(c1)OCO2 | -1.6% |
| C[n+]1ccc(/C=C/c2ccccc2O)c2ccccc21 | 12.3% |
| COCC(C)NC(=O)NC1(C(F)(F)F)Oc2ccc(Cl)cc2O1 (stereo not given) | 22.8% |
| N#Cc1c(SCC(N)=O)nc(-c2ccccc2)c2c1CCCC2 | -2.9% |
| Nc1nnc(SCc2ccccc2F)n1-c1ccccc1 | 3.6% |
| COc1ccc(NS(=O)(=O)c2cc(NC(=O)c3ccc(F)cc3)ccc2OC)cc1 | 14.1% |
| C=CCNc1nc2c(c(=O)[nH]c(=O)n2C)n1CCCCC | 2.9% |
| COc1ccccc1NS(=O)(=O)c1cc(NC(=O)C(C)C)ccc1N1CCCCC1 | 41.2% |

| SMILES | inhibition |
| --- | --- |
| CC1(C)CC(N2CCCC2)=CC(=[N+]2CCCCC2)C1 | 12.6% |
| Fc1ccccc1NC(=S)Nc1cccc2cnccc12 | 33.9% |
| CCOC(=O)c1nnc(-c2ccc(C)cc2)nc1Oc1ccccc1Cl | 13.7% |
| CN(C)CCCNS(=O)(=O)c1ccc(Cl)s1 | 0% |
| C[C@@H]1CN=C2N(CCNC(=O)CCC3CCCCC3)[C@H](Cc3ccc(O)cc3)CN21 | 85.3% (active) |
| O=C(c1ccc(F)cc1)N1CCN2C(=O)c3ccccc3C12c1ccc(Cl)cc1 (stereo not given) | 8.3% |
| CCNc1nc(CSc2ccccc2)nc2sc(C)c(C)c12 | 30.5% |
| COc1ccc(CNC(=O)C(c2cccs2)N(C(=O)c2csnn2)C2CC2)cc1 (stereo not given) | 93% (active) |
| CCc1c(O)cc2n(c1=O)-c1ccc(Cl)cc1C2(C)C | 2.7% |
| Oc1ccc(/C=N/NC(=S)Nc2cccnc2)cc1O | 43.5% |
| O=C1OC(Nc2cc(Br)cc3cccnc23)c2ccccc21 (stereo not given) | 14.2% |
| C/C=C(\C)C(=O)NCCN1C2=NC[C@H](C(C)C)N2C[C@H]1Cc1ccc(O)cc1 | 1.5% |
| Cc1noc(C)c1C(=O)OCC(=O)C12CC3CC(CC(C3)C1)C2 | 100% (active) |
| Cc1cccc(NC(=O)CSc2nnc(-c3n[nH]c4ccccc34)o2)c1 | 17.6% |
| O=C(CSc1ccc(-c2ccccn2)nn1)c1ccc([N+](=O)[O-])cc1 | 3.7% |
| CCOC(=O)c1cc(-c2ccccc2)sc1NC(=O)c1ccc(OC)c(OC)c1 | 42.1% |
| O=C(CCC1CCCCC1)NCCN1C2=NC[C@H](Cc3ccccc3)N2C[C@H]1Cc1ccc(O)cc1 | 8% |
| O=C(Cc1ccc([N+](=O)[O-])cc1)Nc1cccc(C(F)(F)F)c1 | 23.4% |
| CCc1cccc(CC)c1-n1c(SCC(=O)c2c(N)n(C)c(=O)n(C)c2=O)nnc1-c1cccnc1 | 17.2% |
| CCc1ccccc1NC(=O)N1CCC(NC(=O)C(Cc2ccccc2)NC(C)=O)CC1 (stereo not given) | -12.4% |
| Cc1c(Br)c([N+](=O)[O-])nn1CC(=O)NCc1ccccn1 | 101% (active) |
